Screening data from PubChem.
JMJD2A Tudor inh: blocks the human JMJD2A Tudor domain; O75164; AlphaScreen JMJD2A-Tudor / H3K4me3 peptide binding; Potency, µM (doses to about 114 µM), without a hit: at the top dose activity change, negative = inhibition, hits mostly inhibitors; actives 4.4% (n = 390,000); note: % is set by controls: 0 for no effect and ±100 for the full control effect; nearly all actives have a fitted effect of over 50% in size
BAZ2B block: BAZ2B (human) inhibition; actives 4.4% (n = 360,000); AlphaScreen BAZ2B-H3K14Ac peptide displacement; Potency, µM (top dose mostly 114 µM), without a hit: top-dose activity change, negative = inhibition, hits mostly inhibitors; Q9UIF8; AID 504333; note: % is set by controls: 0 for no effect and ±100 for the full control effect; nearly all actives have a fitted effect of over 60% in size
Target sequence (Q9UIF8 whole entry, looked up): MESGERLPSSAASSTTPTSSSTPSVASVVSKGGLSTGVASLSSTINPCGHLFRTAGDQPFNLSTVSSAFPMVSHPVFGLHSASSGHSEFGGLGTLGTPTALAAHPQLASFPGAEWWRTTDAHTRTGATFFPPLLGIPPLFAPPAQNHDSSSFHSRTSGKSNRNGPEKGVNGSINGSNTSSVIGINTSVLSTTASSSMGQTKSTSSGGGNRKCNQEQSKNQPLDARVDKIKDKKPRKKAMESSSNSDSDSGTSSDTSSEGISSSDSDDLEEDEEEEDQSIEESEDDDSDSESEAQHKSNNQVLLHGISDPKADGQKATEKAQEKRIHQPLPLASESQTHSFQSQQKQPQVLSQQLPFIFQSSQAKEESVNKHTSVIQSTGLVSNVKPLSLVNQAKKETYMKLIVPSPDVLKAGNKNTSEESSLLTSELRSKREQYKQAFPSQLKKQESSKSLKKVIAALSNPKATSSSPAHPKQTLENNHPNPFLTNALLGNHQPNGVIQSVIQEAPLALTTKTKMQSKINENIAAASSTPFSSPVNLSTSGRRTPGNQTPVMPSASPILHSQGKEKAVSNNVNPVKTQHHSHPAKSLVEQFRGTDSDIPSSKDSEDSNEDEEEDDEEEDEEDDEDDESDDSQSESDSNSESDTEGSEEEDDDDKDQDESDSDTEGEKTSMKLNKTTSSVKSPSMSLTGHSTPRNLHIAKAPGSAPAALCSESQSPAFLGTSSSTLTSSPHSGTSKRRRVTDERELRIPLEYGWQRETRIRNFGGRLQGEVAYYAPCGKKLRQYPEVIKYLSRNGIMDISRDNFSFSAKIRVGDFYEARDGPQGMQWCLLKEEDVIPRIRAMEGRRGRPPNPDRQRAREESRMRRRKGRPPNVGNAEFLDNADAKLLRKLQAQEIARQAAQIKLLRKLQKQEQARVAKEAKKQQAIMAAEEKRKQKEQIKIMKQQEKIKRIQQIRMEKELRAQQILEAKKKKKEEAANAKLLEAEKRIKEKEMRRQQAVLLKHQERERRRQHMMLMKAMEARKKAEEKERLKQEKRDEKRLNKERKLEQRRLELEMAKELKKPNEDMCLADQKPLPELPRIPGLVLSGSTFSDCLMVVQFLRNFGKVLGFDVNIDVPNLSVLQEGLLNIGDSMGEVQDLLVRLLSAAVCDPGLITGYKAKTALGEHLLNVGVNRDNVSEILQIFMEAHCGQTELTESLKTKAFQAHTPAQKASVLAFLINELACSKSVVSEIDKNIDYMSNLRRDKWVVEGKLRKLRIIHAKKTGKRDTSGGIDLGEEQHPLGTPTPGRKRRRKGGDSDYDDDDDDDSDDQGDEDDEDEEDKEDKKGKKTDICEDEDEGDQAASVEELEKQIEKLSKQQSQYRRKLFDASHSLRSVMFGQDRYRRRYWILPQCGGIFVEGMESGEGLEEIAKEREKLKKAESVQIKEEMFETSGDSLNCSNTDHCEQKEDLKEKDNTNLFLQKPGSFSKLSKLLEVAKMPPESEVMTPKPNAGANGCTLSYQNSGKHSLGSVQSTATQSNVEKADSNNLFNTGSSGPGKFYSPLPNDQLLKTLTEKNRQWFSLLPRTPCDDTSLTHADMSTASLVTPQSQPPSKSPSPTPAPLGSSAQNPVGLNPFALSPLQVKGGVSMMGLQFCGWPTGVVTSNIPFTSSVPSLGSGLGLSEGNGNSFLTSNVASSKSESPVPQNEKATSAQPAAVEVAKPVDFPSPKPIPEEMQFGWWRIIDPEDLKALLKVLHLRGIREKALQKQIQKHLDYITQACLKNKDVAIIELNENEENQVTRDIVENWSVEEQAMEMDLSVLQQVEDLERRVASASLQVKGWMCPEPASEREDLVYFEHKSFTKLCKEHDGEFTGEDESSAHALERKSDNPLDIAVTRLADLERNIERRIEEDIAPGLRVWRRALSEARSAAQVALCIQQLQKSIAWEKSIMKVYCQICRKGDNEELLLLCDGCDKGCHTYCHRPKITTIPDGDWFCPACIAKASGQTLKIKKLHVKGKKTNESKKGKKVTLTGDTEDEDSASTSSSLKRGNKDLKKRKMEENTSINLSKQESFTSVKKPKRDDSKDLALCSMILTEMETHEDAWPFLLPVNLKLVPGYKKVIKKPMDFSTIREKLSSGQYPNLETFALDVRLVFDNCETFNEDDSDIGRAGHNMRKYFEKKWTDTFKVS
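AlphaScreen displacement: compounds (up to 110uM) incubated 30 min at room temperature with a preformed 50 nM BAZ2B/50 nM biotinylated H3K14Ac peptide complex in PBS pH 7.4 with Tween-20. Donor and acceptor beads at 10 ug/mL final added, 20 min light-protected before reading.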
G9a block: G9a (human) methyltransferase inhibition. Q96KQ7. G9a H3K9 monomethylation, AlphaScreen, 2 h. Potency, µM (highest dose often 102 µM), for inactives: top-dose activity, negative = inhibition, actives largely listed as inhibitors. actives 8.8% (n = 350,000). AID 504332; note: % is set by controls: 0 for no effect and ±100 for the full control effect; nearly all actives have a fitted effect of over 75% in size
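Enzyme 20 nM + cpd, 15 min RT; add b-H3K9 pep 500 nM / SAM 20 uM; 2 h RT; anti-H3K9me1 Ab 0.5 ug/mL + SA donor / anti-rabbit acceptor beads 20 ug/mL each, 10 min; AlphaScreen read.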
Sfp inh: inhibitors of Bacillus subtilis Sfp phosphopantetheinyl transferase | actives 3.5% (n = 310,000) | Potency, µM, for the others: largest response in the series, negative = inhibition, actives largely listed as inhibitors | Biochemical Sfp PPTase activity, qHTS | AID 1490;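 note: the enzyme is Sfp with the accession as filed and its product quenches rhodamine fluorescence; 0% = enzyme reaction without inhibitor and -100% = no enzyme wells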
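After 15 min at room temperature with compound, 15 nM Sfp received 5 uM rhodamine-CoA plus 12.5 uM BHQ-2-ybbR (50 mM Hepes pH 7.6, 10 mM MgCl2). Rate came from the fluorescence difference over 30 min, ex 525/em 598 nm.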
HP1b chromo inh: HP1-beta chromodomain-methylated histone interaction inhibition. Potency, µM (top dose mostly 114 µM), inactives show at the top dose activity change, negative = inhibition, usual class: inhibitors. P83916. actives 0.56% (n = 390,000). AlphaScreen HP1-beta / biotin-H3K9me3 peptide binding; note: nearly all actives have a fitted effect of over 70% in size
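HP1-beta protein (50 nM final) preincubated 30 min at room temperature with biotinylated H3(1-18)K9me3 peptide (50 nM) in PBS pH 7.4, 0.01% Tween-20, then compound added for 30 min. AlphaScreen streptavidin donor/nickel chelate acceptor beads (10 ug/mL final), 30 min dark, luminescence read.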
* hit, by the source's call; ? = inconclusive; . = no result given; [ ] = remark or other dose. Shown are actives, neighbours in structure and some others; about 12% of the full set was active somewhere. Calls come from the whole dose curve; as a rule, active = well fitted curve in the direction sought with a large enough effect; inconclusive = small, poorly fitted or top-dose-only effect, or another doubt; inactive = no such curve, though single readings can be large; an effect the other way counts as inactive or inconclusive. Potency is the fitted concentration of half-maximal effect.

SMILES	JMJD2A Tudor inh	BAZ2B block	G9a block	Sfp inh	HP1b chromo inh
Cc1ccc(S(=O)(=O)n2cc(-c3ccccc3)c3ccccc32)cc1	24%	20%	-3%[0.501 µM]	.	77%
Cc1cccc(N=C2NC(=O)S/C2=C\c2ccco2)c1	40µM*	?	22µM*	56µM*	-21%
CC(C)CCN1C(N(C)C)=NC[C@@H]1C	-13%	0%	1%[2.33 µM]	.	45%
Cc1ccc(NC(=O)CNCC2CCCCC2)cc1S(=O)(=O)N(C)C	22µM*	?	?	-29%	-18%
COC(=O)N1CCC[C@@]2(CCN(c3ccncc3)C2)C1	.	.	0%[12.7 µM]	6%	.
CCCn1c(CCNc2nc(-c3cccc(Br)c3)cs2)nc2ccccc21	-16%	.	.	.	30%
COc1ccc(COC(=O)c2[nH]c3c(c2C)C(=O)CC(c2ccc(OC)c(OC)c2)C3)cc1 (configuration not stated)	-18%	-4%	-31%[59 µM]	.	-3%
Cc1cc(N2CCN(C)CC2)nc2ccc(NC(=S)N3CCCCC3)cc12	-32%	?	25µM*	-21%	9%
CCOC(=O)c1c(-c2ccc(C)cc2)csc1NC(=O)C1CCCO1 (configuration not stated)	26%	5%	-1%[59 µM]	-14%	66%
CCOC(=O)C1CCCN(CC(=O)c2ccc(F)cc2)C1 (configuration not stated)	3.5µM*	20µM*	?	50µM*	?
COc1cccc(-n2c(-c3ccc(C)cc3)cc3c2CC(C)(C)CC3=O)c1	?	11µM*	?	.	10%
CCOC(=O)c1c(N)sc2c1CCC(CC)C2 (configuration not stated)	-33%	-29%	11µM*	-17%	?
CCCCC[C@H](O)/C=C/[C@H]1OC(O)C[C@H](O)[C@@H]1C/C=C\CCCC(=O)O (some centres not stated)	.	.	.	-4%	.
COCc1cc(=O)n2[nH]c(-c3ccsc3-n3c(C)ccc3C)cc2n1	-11%[11.4 µM]	?	-34%[59 µM]	56µM*	12%
Cc1nnc(SCc2c(Cl)cccc2[N+](=O)[O-])s1	-2%	-24%	?	22%	42%
O=C(Nc1ccccc1)C1CC(=O)N(Cc2ccccc2)C1 (configuration not stated)	-14%	3%	2%	3%	34%
Cn1cnc(S(=O)(=O)N2CCN(C(c3ccc(F)cc3)c3ccc(F)cc3)CC2)c1	-17%	-18%[57.1 µM]	15%	8%	27%
COc1ccc(Nc2cc(C)nc3nc(C)nn23)cc1Cl	-4%	15%	89µM*	-18%	52%
Cc1cccc(NC(=O)c2sc3nc(-c4ccccc4)cn3c2C)n1	-10%	1%	?	?	6%
CC(C)=CCC/C(C)=C/CC/C(C)=C/CC/C(C)=C/C(=O)O	.	.	.	4%	.
Cc1c(C(=O)N2CCCC(C)C2)sc2ncnc(N3CCCCC3C)c12 (configuration not stated)	-17%	0%	19%	79µM*	22%
Cc1ccc(S(=O)(=O)N2CCCC(C(=O)NC3CCCC3)C2)cc1Cl (configuration not stated)	-5%	-3%	9%	20%	38%
COc1ccc2c(c1)S/C(=C\C(=O)c1ccncc1)N2C	1%	.	?	8.9µM*	41%
CC(C)(C)c1ccc(OCCn2c(CCNC(=O)C3CCCCC3)nc3ccccc32)cc1	-17%[57.1 µM]	.	.	.	-3%[57 µM]
CCOc1cc(/C=C2\COc3ccccc3C2=O)cc(Br)c1OCC(=O)N(C)C	?	?	40µM*	50µM*	-22%
SMILES	JMJD2A Tudor inh	BAZ2B block	G9a block	Sfp inh	HP1b chromo inh
Clc1cccc(C2Nc3cccc4cccc(c34)N2)c1	?	?	.	-28%	?
COc1ccc(/C=N/N2CCOCC2)cc1O	0%	0%	-17%[59 µM]	19%	34%
CCSc1c(C(=O)NC)ccc2c1C(=O)c1ccccc1C2=O	-17%	-29%	6%	6%	4%
COc1ccc2nc(CCN(C)C(=O)C3CCC(=O)N(Cc4cccc(F)c4)C3)[nH]c2c1 (configuration not stated)	-31%	50µM*	7%	6%	19%
C=CCn1c(O)c(CN2CCCCC2)c(C)c(C#N)c1=O	-16%	-33%	50µM*	-8%	19%
Cc1cc(N2CCCC2)ccc1NC(=O)COc1ccccc1	?	-36%	7.1µM*	.	-7%
CCCCCN1C(C(=O)c2ccccc2)=C(NC(=O)c2ccc(C)cc2)c2ccccc2S1(=O)=O	-23%	-19%	-42%[59 µM]	.	9%
Cc1ccccc1Nc1nc(-c2sc(NC(=O)c3cccc(Cl)c3)nc2C)cs1	.	89µM*	22µM*	-7%	.
CCOc1ccc(OCCC(=O)NNC(=O)c2cc(OC)c(OC)c(OC)c2)cc1	-21%	-21%	79µM*	.	3%
O=C(N/N=C/C=C/c1ccco1)c1cccc([N+](=O)[O-])c1	-17%	-8%	?	-21%	36%
CN(C)c1ccc(/C=C(\NC(=O)c2ccccc2)C(=O)NCc2cccnc2)cc1	-10%	-17%	40µM*	13%	-3%
CS(=O)(=O)N(Cc1ccccc1)c1ccc(C(=O)NCCSCc2ccco2)cc1	?	?	6%[59 µM]	28µM*	-3%
Cc1cc(C(=O)O)ccc1-n1c(C)cc(/C=C2\SC(=O)NC2=O)c1C	-18%	-30%	?	4%	31%
CCOc1cc(/C=C/c2cc(C(=O)O)c3ccccc3n2)ccc1OC	2%	13%	71µM*	-7%	47%
CCn1c(C)c(C)c2cc(C(=O)NCc3cccc(C)c3)ccc21	?	-37%	?	.	-4%
Cc1nc2ccc(C(=O)OCC(=O)N(C)c3ccccc3)cc2nc1C	-22%	1%	-37%	.	9%
COc1ccc(C(=O)NC(=S)Nc2cc(C)ccn2)cc1[N+](=O)[O-]	-13%	-31%	2.8µM*	-9%	37%
CC(C)N(C(=O)[C@H]1C[C@H](CC(=O)NCCc2ccccn2)C(=O)N2CCc3c([nH]c4cc(-c5ccco5)ccc34)[C@]12C)C(C)C	56µM*	.	.	.	-36%
Cc1ccc(-c2cc(C(=O)Nc3ccccc3C(N)=O)c3ccccc3n2)o1	-36%	.	.	.	0%
COc1ccc(C(=O)Nc2nnc(C(C)C)s2)cc1OC	12%	3%	8%[59 µM]	.	7%
